# Reference: PubChem BioAssay (NCATS)
# Records with an inconclusive call do not appear. Activity calls are given as the source filed them. Unless noted, the call rests on the fitted dose curve; in most records, active means well fitted curve in the direction sought with a large enough effect; inconclusive means small, poorly fitted or top-dose-only effect, or another doubt; inactive means no such curve, though single readings can be large; an effect the other way counts as inactive or inconclusive.
# Tests used:
# [1] = biological target: Calcium and integrin-binding protein 1 (Homo sapiens) (UniProt Q99828); assay: Primary qHTS for Identification of Calcium Integrin Binding Protein 1 (CIB1) Competitor (AID 1508620);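 further: GST tagged CIB1 binding a fluorescein labelled alphaIIb integrin peptide tracer; top concentration of the series differs between compounds; on the % scale 0 is the no-effect control and ±100 the full control effect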
# Outline: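 Fluorescence polarization competition: GST-tagged CIB1 (1 uM final) preincubated with compound 15 min at room temperature, then FITC-labelled alphaIIb peptide (100 nM final) added. After 15 min at room temperature, polarization read at Ex 480/Em 540.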
# [2] = Primary qHTS for inhibitors of nuclear receptor binding SET domain protein 2 (NSD2) in an isogenic RCH-ACV NSD2 p.E1099K mutant (9B) (AID 1645876); further: potency means the concentration at half of the fitted maximal effect; nearly all actives have a fitted effect of over 70% in size
# [3] = Primary qHTS for inhibitors of nuclear receptor binding SET domain protein 2 (NSD2) in an RCH-ACV wild type WT cells (2C) (AID 1645877); further: potency means the concentration at half of the fitted maximal effect; nearly all actives have a fitted effect of over 70% in size
# [4] = biological target: Glutathione peroxidase 1 (Homo sapiens) (UniProt P07203); assay: Primary qHTS Assay for Inhibitors of Recombinant Selenoprotein Glutathione Peroxidase 1 (GPX1) (AID 1845191); further: nearly all actives have a fitted effect of over 65% in size
# Outline: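 GR-coupled readout: NADPH consumption tracked by fluorescence, ex 340/em 450 nm, at t=0 and after 15 min at RT. Final mix 10 nM GPX1, 1 mM GSH, 0.5 mM CHP, 0.5 mM NADPH, 100 nM GR, 0.01% BSA, following 30 min enzyme–compound preincubation.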
# [5] = biological target: Phospholipid hydroperoxide glutathione peroxidase GPX4 (Homo sapiens) (UniProt P36969); assay: Primary qHTS Assay for Inhibitors of Recombinant Selenoprotein Glutathione Peroxidase 4 (GPX4) (AID 1845192); further: on the % scale 0 is the no-effect control and ±100 the full control effect; nearly all actives have a fitted effect of over 65% in size
# Outline: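 Steps: GPX4 plus compound, 30 min RT; add GR/GSH/NADPH master mix; start with cumene hydroperoxide; read 340/450 nm fluorescence at 0 and 15 min. Finals were 200 nM GPX4, 1 mM GSH, 0.5 mM CHP, 0.5 mM NADPH, 100 nM GR.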
# [6] = biological target: Luciferin 4-monooxygenase (Photinus pyralis) (UniProt P08659); assay: Primary firefly luciferase (FLuc) qHTS assay for identification of artifact compounds. (AID 1845220); conditions: outcome: dose series up to 54.1 µM unless noted; further: nearly all actives have a fitted effect of over 60% in size
# Outline: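 Titrated compounds were incubated 15 min at RT, protected from light, with luciferin and ATP at 10 uM; reaction started with 10 nM FLuc, luminescence imaged at 5 min, and concentration-response fitted by Hill equation.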
# [7] = Primary fluorescence-based thiol-reactive (MSTI) qHTS assay for identification of artifact compounds. (AID 1845221);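 further: thiol-reactive compounds lower the probe fluorescence signal; nearly all actives have a fitted effect of over 65% in size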
# Outline: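 Reactivity toward the thiol probe MSTI (4 uM) is scored by fluorescence at Ex/Em 525/598 nm after 1 h at room temperature. Acetyl-MSTI and MSTI define the activity scale.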
# [8] = test system: Nanoluciferase (engineered Oplophorus gracilirostris luciferase); assay: Primary Nanoluciferase (NLuc) qHTS assay for identification of artifact compounds. (AID 1845222);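 further: NLuc secreted into diluted conditioned medium of S16 cells; 0% = DMSO and -100% = no enzyme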
# Outline: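 qHTS format, against NLuc in S16 cell-conditioned medium. Nano-Glo substrate 1:100 was added after 15 min at room temperature. Luminescence was taken after a further 5 min.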
# [9] = test system: JEG-3; assay: Primary qHTS to identify gynecologic anti-cancer compounds using libraries of approved drugs and bioactive compounds (AID 1345084); conditions: Gynecologic cancer cell panel viability, ATPlite luminescence, 48 h; series mostly up to 57.5 µM; further: on the % scale 0 is the no-effect control and ±100 the full control effect; nearly all actives have a fitted effect of over 55% in size
# Outline: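 Measured: luminescence after ATPlite addition (15 min, RT). Exposure: 48 h, 37 C, 5% CO2.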
# [10] = P-glycoprotein substrates identified in KB-8-5-11 adenocarcinoma cell line, qHTS therapeutic library screen (AID 1346987); further: nearly all actives have a fitted effect of over 65% in size; further: potency means the concentration at half of the fitted maximal effect
# Outline: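 Compounds are pinned in dose-response onto KB-8-5-11 cells (500 cells/well, colchicine-free medium) and left 72 h at 37 degree C. CellTiter-Glo luminescence then yields AC50 values.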
# [11] = qHTS for Inhibitors of the Functional Ribonucleoprotein Complex (vRNP) of Lassa (LASV) Arenavirus: LASV Primary Screen - GLuc reporter signal (AID 1347082; calls by dose curve; tested in HEK293 reporter line; further: on the % scale 0 is the no-effect control and ±100 the full control effect; nearly all actives have a fitted effect of over 60% in size)
# [12] = test system: Zika virus NS2B-NS3 protease; assay: Primary screen GU AMC qHTS for Zika virus inhibitors (AID 1347154);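 further: 0% = no-inhibitor control and -100% = no-enzyme control; nearly all actives have a fitted effect of over 70% in size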
# Outline: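 Unlinked Zika NS2B hydrophilic domain–NS3 protease complex at 25 nM in 10 mM Tris-HCl pH 8.0, 0.01% Tween 20, with an AMC peptide substrate. Fluorescence change (340/450 nm) over 15 min at room temperature, normalized to controls, fitted to 4-parameter Hill.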
# [13] = biological target: Catechol O-methyltransferase (Homo sapiens) (UniProt P21964); assay: Confirmatory Screen for Target Class Profiling of Small Molecule Inhibitors of Methyltransferases (AID 1745852; calls by dose curve); conditions: MTase-Glo luminescence, SAH detection, recombinant enzyme; measured here: COMT max response; stronger effect = lower value
# [14] = biological target: Guanidinoacetate N-methyltransferase (Homo sapiens) (UniProt Q14353); assay: as above; conditions: activity change, negative = inhibition: at 57.3 µM (top of the series) unless noted
# [15] = biological target: Nicotinamide N-methyltransferase (Homo sapiens) (UniProt P40261); assay: as above; conditions: MTase-Glo luminescence, SAH detection, recombinant enzyme; measured here: NNMT max response; stronger effect = lower value
# [16] = biological target: Phenylethanolamine N-methyltransferase (Homo sapiens) (UniProt P11086); assay: as above; conditions: MTase-Glo luminescence, SAH detection, recombinant enzyme; measured here: PNMT max response; stronger effect = lower value
# [17] = qHTS Assay for Identifying Gametocytocidal Compounds (AID 743244);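 further: on the % scale 0 is the no-effect control and ±100 the full control effect; actives lower the fluorescent signal which means gametocytes are killed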; conditions: P. falciparum 3D7 stage III-V gametocytes, alamarBlue, 72 h; max response: stronger effect = lower value
# Outline: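 Using 20,000 stage III–V 3D7 gametocytes per well, compounds were incubated 72 h under 37 °C/5% CO2. Viability was then assessed by 24 h alamarBlue reduction, measured fluorometrically at 525/598 nm.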
# [18] = biological target: Luciferin 4-monooxygenase (Photinus pyralis) (UniProt P08659); assay: Biochemical firefly luciferase enzyme assay for NPC (AID 624030);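 further: purified P. pyralis luciferase at 10 nM with luciferin and ATP substrate; 0% = DMSO and -100% = full luciferase inhibition by PTC124 control; nearly all actives have a fitted effect of over 70% in size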
# Outline: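 Purified P. pyralis luciferase at 10 nM in 50 mM Tris Acetate (final), luminescence read within 5 minutes of enzyme addition to compounds. Activity normalised to PTC124 versus DMSO; concentration-response curves classed by r2, magnitude and activity.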
# [19] = Drug repurposing screens with cells derived from glioblastoma tumor samples (AID 1345199); conditions: GBM patient neurospheres viability, ATP luminescence, 48 h; Potency: tumour line A; series mostly up to 45.9 µM; further: on the % scale 0 is the no-effect control and ±100 the full control effect; nearly all actives have a fitted effect of over 40% in size
# Outline: (§1)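 Primary testing used CD133+ neurospheres from four GBM patients, seven concentrations, 48 h exposure and ATP-based viability; confirmation added three slower-growing patient lines.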
# [20] = test system: astro; assay: as above; conditions: viability, ATP luminescence, 48 h; series mostly up to 45.9 µM
# Outline: as §1
# [21] = P-glycoprotein substrates identified in KB-3-1 adenocarcinoma cell line, qHTS therapeutic library screen (AID 1346986);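 further: potency means the concentration at half of the fitted maximal effect; potency is for cytotoxicity meaning loss of cell viability; nearly all actives have a fitted effect of over 60% in size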
# Outline: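 In 1536-well format, 500 cells/well received pinned compound titrations and were incubated 72 h, 5% CO2. Viability was read by CellTiter-Glo; cytotoxic if AC50 < 10 uM and efficacy >50%.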
# [22] = Cytotoxicity counterscreen for inhibitors of SARS-CoV-2 cell entry (AID 1645845; calls by dose curve; further: potency means the concentration at half of the fitted maximal effect; nearly all actives have a fitted effect of over 50% in size)
# Outline: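 Counterscreen run in the same HEK293-ACE2 line as the pseudotyped-particle entry assay, without particles. Viability after 48 h at 37 C was read as ATP luminescence, scaled between cell-containing and cell-free wells.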
# [23] = qHTS drug screen for cell cycle checkpoint inhibitors in PARPi-resistant BRCA-mutant ovarian cancer cell lines. (AID 1963452; calls by dose curve); conditions: PEO1/OlaR viability, CellTiter-Glo luminescence, 96 h, stronger effect = lower value
# Outline: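 PEO1, PEO4 and PEO1/OlaR ovarian cancer cells, 600 per well, exposed 96 h at 37C to a dilution series. Viability read by CellTiter-Glo luminescence, normalized to DMSO and empty wells; activity summarized as Z-AUC.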
# Chain of Glutathione peroxidase 1 (Homo sapiens) (P07203 whole entry, looked up): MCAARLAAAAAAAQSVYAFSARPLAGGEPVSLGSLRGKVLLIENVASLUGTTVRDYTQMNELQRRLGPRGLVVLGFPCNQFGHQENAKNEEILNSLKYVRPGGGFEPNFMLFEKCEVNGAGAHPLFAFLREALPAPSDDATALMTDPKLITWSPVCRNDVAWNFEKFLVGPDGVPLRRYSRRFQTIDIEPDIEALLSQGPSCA
# Chain of Phospholipid hydroperoxide glutathione peroxidase GPX4 (Homo sapiens) (P36969 whole entry, looked up): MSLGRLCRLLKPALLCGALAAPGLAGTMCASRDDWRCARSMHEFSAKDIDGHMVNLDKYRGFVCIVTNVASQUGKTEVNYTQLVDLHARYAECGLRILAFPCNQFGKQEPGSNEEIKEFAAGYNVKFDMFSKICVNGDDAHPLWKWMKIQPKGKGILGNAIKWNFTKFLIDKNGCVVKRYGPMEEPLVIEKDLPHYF
# Chain of Nicotinamide N-methyltransferase (Homo sapiens) (P40261 whole entry, looked up): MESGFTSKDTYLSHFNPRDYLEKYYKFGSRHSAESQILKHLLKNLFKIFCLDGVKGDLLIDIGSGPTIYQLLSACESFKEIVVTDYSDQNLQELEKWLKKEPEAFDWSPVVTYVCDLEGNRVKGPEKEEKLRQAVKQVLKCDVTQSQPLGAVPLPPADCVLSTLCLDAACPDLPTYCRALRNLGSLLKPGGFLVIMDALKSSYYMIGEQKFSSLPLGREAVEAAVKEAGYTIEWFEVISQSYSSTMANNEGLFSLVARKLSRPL
# Chain of Calcium and integrin-binding protein 1 (Homo sapiens) (Q99828 whole entry, looked up): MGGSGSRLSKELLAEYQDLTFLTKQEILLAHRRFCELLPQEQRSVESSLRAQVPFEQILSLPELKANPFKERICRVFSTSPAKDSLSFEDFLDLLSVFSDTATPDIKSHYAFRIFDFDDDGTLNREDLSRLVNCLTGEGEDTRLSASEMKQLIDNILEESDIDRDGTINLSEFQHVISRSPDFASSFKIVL
# Chain of Catechol O-methyltransferase (Homo sapiens) (P21964 whole entry, looked up): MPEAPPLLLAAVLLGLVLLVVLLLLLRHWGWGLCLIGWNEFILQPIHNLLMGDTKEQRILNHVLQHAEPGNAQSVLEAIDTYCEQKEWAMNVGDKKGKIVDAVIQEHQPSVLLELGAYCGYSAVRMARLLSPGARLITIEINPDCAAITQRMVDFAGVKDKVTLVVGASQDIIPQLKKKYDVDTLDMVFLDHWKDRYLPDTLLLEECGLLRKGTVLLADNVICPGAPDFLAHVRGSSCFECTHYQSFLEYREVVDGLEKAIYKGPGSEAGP
# Chain of Phenylethanolamine N-methyltransferase (Homo sapiens) (P11086 whole entry, looked up): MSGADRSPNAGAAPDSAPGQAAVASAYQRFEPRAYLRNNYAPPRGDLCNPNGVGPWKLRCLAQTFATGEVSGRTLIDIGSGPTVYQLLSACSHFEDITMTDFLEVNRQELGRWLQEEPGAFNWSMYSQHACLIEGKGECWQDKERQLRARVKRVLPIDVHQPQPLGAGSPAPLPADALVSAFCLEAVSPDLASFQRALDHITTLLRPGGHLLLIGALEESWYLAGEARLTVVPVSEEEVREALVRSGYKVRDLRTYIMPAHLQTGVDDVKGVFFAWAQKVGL
# Chain of Luciferin 4-monooxygenase (Photinus pyralis) (P08659 whole entry, looked up): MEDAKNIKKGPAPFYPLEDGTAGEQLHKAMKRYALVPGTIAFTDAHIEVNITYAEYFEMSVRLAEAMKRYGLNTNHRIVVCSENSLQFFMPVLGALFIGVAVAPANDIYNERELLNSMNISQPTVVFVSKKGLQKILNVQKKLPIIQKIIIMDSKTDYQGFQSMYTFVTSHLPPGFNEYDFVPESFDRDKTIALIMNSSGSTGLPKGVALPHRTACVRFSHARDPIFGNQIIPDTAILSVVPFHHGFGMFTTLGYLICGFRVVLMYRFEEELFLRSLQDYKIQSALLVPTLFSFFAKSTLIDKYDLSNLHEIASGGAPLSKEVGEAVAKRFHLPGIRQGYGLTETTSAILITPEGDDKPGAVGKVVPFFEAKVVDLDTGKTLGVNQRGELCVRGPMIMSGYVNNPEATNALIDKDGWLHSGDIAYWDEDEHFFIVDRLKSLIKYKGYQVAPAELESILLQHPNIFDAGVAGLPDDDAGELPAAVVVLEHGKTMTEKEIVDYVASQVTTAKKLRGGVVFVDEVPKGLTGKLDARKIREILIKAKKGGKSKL
structure (smiles),measurement,setting,value
CC[C@@H](C)[C@H]1C(=O)O[C@H](C(C)C)C(=O)N(C)[C@@H]([C@@H](C)CC)C(=O)O[C@H](C(C)C)C(=O)N(C)[C@@H]([C@H](C)CC)C(=O)O[C@H](C(C)C)C(=O)N1C,Potency,[1],inactive
same,Potency,[2],4.3 µM (active)
same,Potency,[3],1.71 µM (active)
same,Potency,[4],inactive
same,Potency,[5],inactive
same,outcome,[6],inactive [at 25.7 µM]
same,Potency,[7],inactive
same,Potency,[8],inactive
same,Potency,[9],inactive
O=C1NC(=O)c2c1c1c3ccccc3[nH]c1c1[nH]c3ccccc3c21,Potency,[10],inactive
same,Potency,[11],inactive
same,Potency,[12],inactive
same,activity,[13],-2.49%
same,Potency,[14],inactive
same,activity,[15],-2.73%
same,activity,[16],-3.39%
same,Potency,[4],inactive
COc1cc([C@@H]2c3cc4c(cc3[C@@H](O)[C@H]3COC(=O)[C@H]23)OCO4)cc(OC)c1O,max response,[17],5.77% (inactive)
same,Potency,[10],0.651 µM (active)
O=P1(N(CCCl)CCCl)NC(OO)CCO1 (configuration not stated),Potency,[18],inactive
same,max response,[17],-1.64% (inactive)
same,Potency,[10],inactive
same,Potency,[19],inactive
same,Potency,[20],inactive
C#C[C@]1(OC(=O)CCCCCC)CC[C@H]2[C@@H]3CCC4=CC(=O)CC[C@@H]4[C@H]3CC[C@@]21C,max response,[17],-5.44% (inactive)
same,Potency,[10],20.6 µM (active)
C/C=C(\C)C(=O)N[C@@H](c1ccccc1)[C@@H](O)C(=O)O[C@H]1C[C@@]2(O)[C@@H](OC(=O)c3ccccc3)C3[C@](C)(C(=O)[C@H](O)C(=C1C)C2(C)C)[C@@H](O)C[C@H]1OC[C@@]31OC(C)=O (some centres not stated),Potency,[11],inactive
O=C(NCCCNc1nc(Nc2ccc(N3CCOCC3)cc2)ncc1C1CC1)C1CCC1,Potency,[21],10.3 µM (active)
same,Potency,[10],11.6 µM (active)
same,Potency,[22],22.4 µM (active)
same,Potency,[2],5.25 µM (active)
same,Potency,[3],7.42 µM (active)
same,Potency,[4],inactive
same,Potency,[5],inactive
same,Z-AUC,[23],0.0288 (inactive)
same,Z-AUC,[23]; measured here: PEO1 parental Z-AUC,-0.267
same,Z-AUC,[23]; measured here: PEO4 Z-AUC,-0.524
